Source: PubChem BioAssay (EPA / NIEHS)
Active and inactive are the calls of the source. The calls were made as follows: active = hit-call score of the fitted dose curve at least 0.9, where 1 is the maximum; inactive = score below 0.9.

assay: ATG_GRE_CIS: Attagene CIS-FACTORIAL HepG2 Assay for human Glucocorticoid Response Elements (GRE) (AID 2282947); settings: HepG2 GRE cis-reporter, Attagene multiplex mRNA; actives raise or lower the signal
Method in brief: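 HepG2 cells transiently transfected with multiple cis-promoter reporter units measure endogenous TF activity; 24 h compound exposure. Reporter mRNA quantified by RT-PCR, FAM labelling, HpaI digestion and capillary electrophoresis; bidirectional fit vs DMSO baseline.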

| Structure (SMILES) | outcome |
| --- | --- |
| N#CS | inactive |
| Cc1cccc(OP(=O)(Oc2cccc(C)c2)Oc2cccc(C)c2)c1 | inactive |
| COc1ccc([N+](=O)[O-])cc1O | inactive |
| O=c1nc(O)n(Cl)c(=O)n1Cl | inactive |
| O=NN1CCOCC1 | inactive |
| CCOP(=S)(OCC)SCS(=O)(=O)C(C)(C)C | inactive |
| CC(c1ccc(O)cc1)c1ccc(O)cc1 | inactive |
| COc1nn(C(=O)NS(=O)(=O)c2ccccc2OC(F)(F)F)c(=O)n1C | inactive |
| CC(C)[N+](=O)[O-] | inactive |
| CC1(C)[C@H](C(=O)O[C@H](C#N)c2cccc(Oc3ccccc3)c2)[C@@H]1/C=C(\Cl)C(F)(F)F | inactive |
| Brc1ccc(Br)cc1 | inactive |
| CCCCCCCCCCCCCl | inactive |
| CCOc1cc(C=O)ccc1O | inactive |
| O=S(=O)(C(Cl)(Cl)Cl)C(Cl)(Cl)Cl | inactive |
| O=C(N[C@H]1CN2CCC1CC2)c1ccc2c(c1)OCCO2 | inactive |
| O=C(Cc1ccccc1)OCCc1ccccc1 | inactive |
| OC[C@@H](O)[C@H]1O[C@@H]2O[C@H](C(Cl)(Cl)Cl)O[C@@H]2[C@H]1O | inactive |
| Oc1c(Cl)cc(Cl)cc1Cl | inactive |
| C[N+](C)(C)Cc1ccccc1 | inactive |
| OC(Cc1ccccc1Cl)(Cn1[nH]cnc1=S)C1(Cl)CC1 (configuration not stated) | inactive |
| CC1(C)[C@H](/C=C2\CCSC2=O)[C@@H]1C(=O)OCc1coc(Cc2ccccc2)c1 | inactive |
| C#CCOC(=O)/C=C(C)/C=C/CC(C)CCCC(C)C (configuration not stated) | inactive |
